Source: PubChem BioAssay (NCATS)
Records with an inconclusive call do not appear. Calls of active or inactive are those of the source. Calls follow the shape of the dose curve; as a rule, active = well fitted curve in the direction sought with a large enough effect; inconclusive = small, poorly fitted or top-dose-only effect, or another doubt; inactive = no such curve, though single readings can be large; an effect the other way counts as inactive or inconclusive.

Key:
[1] = biological target: Nuclear receptor subfamily 1 group I member 3 (Homo sapiens) (UniProt Q14994); test: Primary qHTS for antagonist of constitutive androstane receptor (CAR) against the NCATS DSHEA and TCM libraries (AID 1794836); conditions: CAR reporter cell assay, antagonist mode, luciferase; series mostly up to 40 µM
Sequence of Nuclear receptor subfamily 1 group I member 3 (Homo sapiens) (Q14994 whole entry, looked up): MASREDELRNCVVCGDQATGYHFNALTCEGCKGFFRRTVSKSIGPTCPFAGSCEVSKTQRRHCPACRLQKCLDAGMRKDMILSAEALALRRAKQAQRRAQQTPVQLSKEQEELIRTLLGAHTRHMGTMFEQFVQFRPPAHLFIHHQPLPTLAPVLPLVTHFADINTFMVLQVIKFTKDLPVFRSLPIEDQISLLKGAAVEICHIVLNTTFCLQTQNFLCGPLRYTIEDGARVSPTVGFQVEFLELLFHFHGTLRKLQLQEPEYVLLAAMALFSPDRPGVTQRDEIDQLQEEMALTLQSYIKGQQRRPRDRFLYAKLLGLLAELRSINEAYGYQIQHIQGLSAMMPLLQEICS
Summary of the method: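 HepG2 cells stably carrying hCAR and a CYP2B6 luciferase reporter (2,500 cells/well) attached for 5 h, then received compounds with 48 uM CITCO for 24 h at 37C. ONE-Glo luminescence read antagonism; CellTiter-Fluor (405/540 nm) gave viability.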

[2] = biological target: Glutathione peroxidase 1 (Homo sapiens) (UniProt P07203); test: Primary qHTS Assay for Inhibitors of Recombinant Selenoprotein Glutathione Peroxidase 1 (GPX1) (AID 1845191); conditions: recombinant GPX1, GR-coupled NADPH fluorescence, 15 min; series mostly up to 48.8 µM; also: nearly all actives have a fitted effect of over 65% in size
Sequence of Glutathione peroxidase 1 (Homo sapiens) (P07203 whole entry, looked up): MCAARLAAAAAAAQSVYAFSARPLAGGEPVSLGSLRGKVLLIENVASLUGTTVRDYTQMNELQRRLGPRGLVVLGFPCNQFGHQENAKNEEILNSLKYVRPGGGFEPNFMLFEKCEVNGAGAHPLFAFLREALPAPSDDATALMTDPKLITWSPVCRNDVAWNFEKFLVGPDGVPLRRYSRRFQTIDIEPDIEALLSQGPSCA
Summary of the method: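 GPX1 10 nM, GR 100 nM, GSH 1 mM, NADPH 0.5 mM, CHP 0.5 mM (final). 30-min cpd preincubation, RT. Ex340/Em450 read t=0, t=15 min.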

[3] = biological target: Phospholipid hydroperoxide glutathione peroxidase GPX4 (Homo sapiens) (UniProt P36969); test: Primary qHTS Assay for Inhibitors of Recombinant Selenoprotein Glutathione Peroxidase 4 (GPX4) (AID 1845192); conditions: recombinant GPX4, GR-coupled NADPH fluorescence, 15 min; series mostly up to 50 µM; also: nearly all actives have a fitted effect of over 65% in size
Sequence of Phospholipid hydroperoxide glutathione peroxidase GPX4 (Homo sapiens) (P36969 whole entry, looked up): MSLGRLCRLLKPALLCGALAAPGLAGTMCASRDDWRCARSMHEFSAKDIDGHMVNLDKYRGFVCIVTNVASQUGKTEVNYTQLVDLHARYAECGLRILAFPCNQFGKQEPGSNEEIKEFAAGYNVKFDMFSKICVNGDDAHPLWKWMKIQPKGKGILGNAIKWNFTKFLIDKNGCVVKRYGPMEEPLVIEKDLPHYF
Summary of the method: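 qHTS, GR-coupled: GPX4 200 nM + cpd 30 min RT → GSH 1 mM, NADPH 0.5 mM, GR 100 nM → CHP 0.5 mM start; fluor 340/450 at t0 and t15 min; no-enzyme wells as control.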

[4] = biological target: Metallo-beta-lactamase type 2 (Klebsiella pneumoniae) (UniProt C7C422); test: qHTS to identify inhibitors of the New Delhi Metallo-beta-lactamase (NDM): assay validation screen against the NCATS LOPAC Collection (AID 1794843); conditions: NDM-1 enzyme, nitrocefin hydrolysis, absorbance 485 nm; series mostly up to 38.4 µM
Sequence of Metallo-beta-lactamase type 2 (Klebsiella pneumoniae) (C7C422 whole entry, looked up): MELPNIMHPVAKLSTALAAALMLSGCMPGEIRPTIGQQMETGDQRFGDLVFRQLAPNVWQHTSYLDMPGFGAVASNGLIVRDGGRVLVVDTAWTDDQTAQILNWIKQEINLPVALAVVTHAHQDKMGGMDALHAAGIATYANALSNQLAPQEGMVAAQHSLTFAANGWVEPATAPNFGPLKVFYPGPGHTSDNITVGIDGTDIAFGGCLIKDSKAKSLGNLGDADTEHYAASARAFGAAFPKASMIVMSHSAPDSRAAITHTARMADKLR
Summary of the method: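 Absorbance at 485 nm from nitrocefin turnover (50 uM solution added), read at plateau, gives the read-out. Compounds in DMSO were incubated first with 2 nM final NDM-1 in pH 7.0 HEPES buffer containing 1 uM ZnSO4 and 0.01% Tween20.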

[5] = Quantitative High-Throughput drug screen in 47 multiple myeloma cell lines against the NCATS MIPE library collection: FR4_PLB cell viability assay (AID 1918924; also: nearly all actives have a fitted effect of over 35% in size); conditions: FR4_PLB myeloma cells viability, CellTiter-Glo ATP, 48 h; series mostly up to 45.8 µM
Summary of the method: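 Relative luminescence from CellTiter-Glo served as the viability signal, referenced to DMSO-treated (100%) and cell-free medium (0%) controls. Treatment lasted 48 hours at 37C with 500 cells per well.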

[6] = Quantitative High-Throughput drug screen in 47 multiple myeloma cell lines against the NCATS MIPE library collection: EJM_DSMZ cell viability assay (AID 1918926; also: nearly all actives have a fitted effect of over 30% in size); conditions: EJM myeloma cell viability, CellTiter-Glo ATP, 48 h; series mostly up to 45.8 µM
Summary of the method: (§1)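 Viability readout: CellTiter-Glo luminescence following 5 min room-temperature incubation with reagent. Prior exposure: 48 h, 37C, humidified 5% CO2, 500 cells per well.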

[7] = Quantitative High-Throughput drug screen in 47 multiple myeloma cell lines against the NCATS MIPE library collection: AMO1_DSMZ cell viability assay (AID 1918927; also: nearly all actives have a fitted effect of over 30% in size); conditions: AMO1 myeloma cells viability, CellTiter-Glo ATP luminescence, 48 h; series mostly up to 45.8 µM
Summary of the method: as §1

[8] = Quantitative High-Throughput drug screen in 47 multiple myeloma cell lines against the NCATS MIPE library collection: ARP1_JJKsccF8 cell viability assay (AID 1918928; also: nearly all actives have a fitted effect of over 40% in size); conditions: ARP1 myeloma cells viability, CellTiter-Glo ATP, 48 h; series mostly up to 45.8 µM
Summary of the method: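 CellTiter-Glo luminescence after 48 h exposure gives viability, scaled between DMSO-only (100%) and media-only (0%) controls. Library compounds are pinned onto 500 myeloma cells per well, incubated at 37C with 5% CO2.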

[9] = Quantitative High-Throughput drug screen in 47 multiple myeloma cell lines against the NCATS MIPE library collection: ARD_JJKsccE7 cell viability assay (AID 1918929); conditions: ARD myeloma cell line viability, CellTiter-Glo, 48 h; series mostly up to 45.8 µM
Summary of the method: as §1

[10] = Viability counterscreen for antagonist of constitutive androstane receptor (CAR) against the NCATS DSHEA and TCM libraries (AID 1794837); conditions: CAR reporter cell line viability counterscreen, qHTS; series mostly up to 40 µM;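 also: compound exposure lasted 24 h before viability reading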
Summary of the method: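 Fluorescence from CellTiter-Fluor reports live-cell protease activity in HepG2-CYP2B6-hCAR cells treated for 24 h with substances alongside 48 uM CITCO.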

[11] = Viability counterscreen for agonist of constitutive androstane receptor (CAR) against the NCATS DSHEA and TCM libraries (AID 1794838); conditions: HepG2 cell viability counterscreen, CAR agonist assay; series mostly up to 40 µM
Summary of the method: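 In agonist mode, PK11195 is added at 0.75 uM final to HepG2-CYP2B6-hCAR cells dosed with test substances. Cultures incubate 24 h at 37C before a protease-based fluorogenic viability readout.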

[12] = biological target: Nuclear receptor subfamily 1 group I member 3 (Homo sapiens) (UniProt Q14994); test: Primary qHTS for agonist of constitutive androstane receptor (CAR) against the NCATS DSHEA and TCM libraries (AID 1794839); conditions: CAR agonist reporter cells, qHTS luminescence; series mostly up to 40 µM;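 also: HepG2 cells expressing human CAR with a CYP2B6 reporter plus PK11195 antagonist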
Summary of the method: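 Cells stably carrying hCAR and a CYP2B6 reporter (HepG2 background) are seeded and allowed 5 h to adhere. Substances at multiple concentrations are added alongside 0.75 µM PK11195, and luciferase signal is measured after 24 h.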

[13] = HepG2 viability counterscreen (readout 2: ATP content) against the NCATS DSHEA and TCM libraries (AID 1794840); conditions: ATP content luminescence; series mostly up to 27.3 µM;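 also: HepG2 cells exposed to substances for about 24 h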
Summary of the method: (§2)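 Cytotoxicity was assessed in HepG2 cells plated at 1,000 cells/well and exposed for about 24 hours to a concentration series. Protease activity and ATP content were measured sequentially in each well.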

[14] = HepG2 viability counterscreen (readout 1: protease activity) against the NCATS DSHEA and TCM libraries (AID 1794841); conditions: qHTS concentration series; series mostly up to 27.3 µM;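 also: cells exposed to compounds for about 24 h before the protease read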
Summary of the method: as §2

[15] = biological target: Luciferin 4-monooxygenase (Photinus pyralis) (UniProt P08659); test: Primary firefly luciferase (FLuc) qHTS assay for identification of artifact compounds. (AID 1845220); conditions: purified firefly luciferase, luminescence, 5 min; series mostly up to 54.1 µM; also: nearly all actives have a fitted effect of over 60% in size
Summary of the method: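 Reaction readout was CCD-imaged luminescence, taken 5 min after adding 10 nM purified firefly enzyme to compound-treated wells holding 10 uM luciferin and ATP in pH 7.6 buffer.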

[16] = Primary fluorescence-based thiol-reactive (MSTI) qHTS assay for identification of artifact compounds. (AID 1845221); conditions: MSTI thiol-reactivity probe, 1 h; series mostly up to 53.8 µM;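 also: thiol-reactive compounds lower the probe fluorescence signal; nearly all actives have a fitted effect of over 65% in size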
Summary of the method: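 In PBS pH 7.4 with 2% DMSO, each compound met 4 uM MSTI for one hour at ambient temperature, shielded from light, before fluorescence detection.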

[17] = tested on: Nanoluciferase (engineered Oplophorus gracilirostris luciferase); test: Primary Nanoluciferase (NLuc) qHTS assay for identification of artifact compounds. (AID 1845222); conditions: NLuc-conditioned medium, Nano-Glo luminescence, 5 min; series mostly up to 54.1 µM;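 also: NLuc secreted into diluted conditioned medium of S16 cells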
Summary of the method: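 Concentration-response data were obtained by luminescence after 5 min with Nano-Glo substrate at 1:100. The enzyme was diluted S16 NLuc-expressing cell medium, preincubated with compound for 15 min at RT. Curves were fitted with a 4-parameter Hill model.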

[18] = Primary redox qHTS assay for identification of artifact compounds. (AID 1845223); conditions: Amplex Red/HRP redox cycling with DTT, fluorescence; series mostly up to 53.8 µM
Summary of the method: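 Redox-cycling detection via DTT (250 uM final) oxidation coupled to Amplex Red (25 uM)/HRP (250 mU/mL) in HBSS. 15 min preincubation plus 30 min after DTT, room temperature. Ex/Em 525/598 nm; 4-parameter Hill fit against DMSO and 10 uM DA3003.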

[19] = Quantitative High-Throughput drug screen in 47 multiple myeloma cell lines against the NCATS MIPE library collection: Delta47_JCRB cell viability assay (AID 1918925; also: nearly all actives have a fitted effect of over 45% in size); conditions: Delta47 myeloma viability, CellTiter-Glo ATP, 48 h; series mostly up to 45.8 µM
Summary of the method: as §1

Measured: Potency

Oc1ccc(/C=C/c2cc(O)cc(O)c2)cc1
inactive: [1]

CNC(C)Cc1ccccc1OC (stereo not drawn)
inactive: [2] | [3]

COc1ccc(C(=O)N2CCCC2=O)cc1
inactive: [4] | [2] | [3] | [5] | [6] | [7]

C[N+]1(C)[C@@H]2CC[C@H]1CC(OC(=O)C(CO)c1ccccc1)C2 (stereo partly drawn)
inactive: [2] | [3]

CN(C)C(=S)SSC(=S)N(C)C
inactive: [2] | [3]

C/C=C/c1ccc(OC)cc1
inactive: [1]

O=C(O)c1nn(Cc2ccc(Cl)cc2Cl)c2ccccc12
inactive: [4] | [2] | [3] | [6] | [8] | [9]

C=CC[C@]1(O)CC[C@H]2[C@@H]3CCC4=CC(=O)CCC4=C3C=C[C@@]21C
inactive: [2]

Cn1c(=O)c2c(ncn2C)n(C)c1=O
inactive: [1]

O=C1O[C@H]([C@@H](O)CO)C(O)=C1O
inactive: [1]

C[C@]12CC[C@H](O)CC1=CC[C@@H]1[C@@H]2CC[C@]2(C)C(=O)CC[C@@H]12
inactive: [1] | [10] | [11] | [12] | [13] | [14] | [2] | [3] | [15] | [16] | [17] | [18]

COC(=O)C1=CCCN(C)C1
inactive: [4] | [2] | [3] | [5] | [19] | [6] | [8]

CCCCCCCCCCCC[N+](C)(C)CCOc1ccccc1
inactive: [2] | [3]

C=CCOC(Cn1ccnc1)c1ccc(Cl)cc1Cl (stereo not drawn)
inactive: [2] | [3]

C[C@@H]1CN(C2CCC(C#N)(c3ccc(F)cc3)CC2)CC[C@]1(C(=O)O)c1ccccc1 (stereo partly drawn)
inactive: [2] | [3]
